Hits are enriched below; roughly 11% of the tested compounds scored in any of these assays.
VDR inhibitor – inhibitors of human vitamin D receptor; P11473; VDR-SRC2-3 peptide fluorescence polarization, 2 h; Potency, µM, without a hit: max response, negative = inhibition, usual class: inhibitors; hit rate 0.93% among 400,000; AID 504847; also: potency is read from the fitted curve at half-maximal effect; % is scaled to controls: 0 for no effect and ±100 for the full control effect
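Measured by FP: displacement of SRC2-3 coactivator peptide from VDR by library compounds, following a two-hour ambient incubation.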
PLK1 PBD inh – blocks phosphopeptide binding to human PLK1 polo-box domain. Plk1 PBD binding of FITC phosphopeptide, fluorescence polarization. hit rate 2.8% among 360,000. Potency, µM, inactives show max response, negative = inhibition, hits mostly inhibitors. P53350; also: potency is read from the fitted curve at half-maximal effect; series mostly up to about 57 µM; % is scaled to controls: 0 for no effect and ±100 for the full control effect; nearly all actives have a fitted effect of over 65% in size
G9a block – inhibitors of human histone lysine methyltransferase G9a; AID 504332; hit rate 8.8% among 350,000; G9a H3K9 monomethylation, AlphaScreen, 2 h; Potency, µM (series often up to 102 µM), inactives show top-dose activity, negative = inhibition, hits mostly inhibitors; Q96KQ7; also: potency is read from the fitted curve at half-maximal effect; % is scaled to controls: 0 for no effect and ±100 for the full control effect; nearly all actives have a fitted effect of over 75% in size
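Using a bead-based AlphaScreen, monomethylated H3K9 product from 2 h room-temperature reactions (G9a 20 nM, peptide 500 nM, SAM 20 uM) was detected with 0.5 ug/mL rabbit anti-H3K9me1 antibody.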
JMJD2A Tudor – blocks the human JMJD2A Tudor domain; AID 504339; hit rate 4.4% among 390,000; AlphaScreen JMJD2A-Tudor / H3K4me3 peptide binding; Potency, µM (highest dose often 114 µM), inactives show top-dose activity change, negative = inhibition, actives largely listed as inhibitors; O75164; also: potency is read from the fitted curve at half-maximal effect; % is scaled to controls: 0 for no effect and ±100 for the full control effect; nearly all actives have a fitted effect of over 50% in size
HP1b chromo inh – HP1-beta chromodomain-methylated histone interaction inhibition | hit rate 0.56% among 390,000 | AID 540317 | AlphaScreen HP1-beta / biotin-H3K9me3 peptide binding | P83916 | Potency, µM (series often up to 114 µM), for inactives: at the highest dose activity change, negative = inhibition, most hits filed as inhibitors; also: potency is read from the fitted curve at half-maximal effect; nearly all actives have a fitted effect of over 70% in size
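HP1-beta protein (50 nM final) preincubated 30 min at room temperature with biotinylated H3(1-18)K9me3 peptide (50 nM) in PBS pH 7.4, 0.01% Tween-20, then compound added for 30 min. AlphaScreen streptavidin donor/nickel chelate acceptor beads (10 ug/mL final), 30 min dark, luminescence read.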
BAZ2B inh – inhibitors of human BAZ2B bromodomain; hit rate 4.4% among 360,000; Potency, µM (titrated, usually from 114 µM), for the others: at the top dose activity change, negative = inhibition, hits mostly inhibitors; AlphaScreen BAZ2B-H3K14Ac peptide displacement; AID 504333; also: potency is read from the fitted curve at half-maximal effect; % is scaled to controls: 0 for no effect and ±100 for the full control effect; nearly all actives have a fitted effect of over 60% in size
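Multi-concentration screen (max 110 uM) measuring displacement of acetylated histone H3 peptide from BAZ2B by AlphaScreen, using 50 nM protein, 50 nM peptide and 10 ug/mL streptavidin donor plus Ni-chelate acceptor beads.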
USP1 UbRho – USP1-UAF1 deubiquitinase inhibition validated. shares compounds with VDR inhibitor. Ub-Rhodamine cleavage, fluorescence kinetic read. Potency, µM (top dose mostly 114 µM), for the others: at the top dose activity change, negative = inhibition, actives largely listed as inhibitors. hit rate 50% among 50. AID 540327
VDR inh confirm – confirmation of human vitamin D receptor inhibitors; VDR-coactivator inhibition assay, qHTS confirmation; AID 602199; shares compounds with VDR inhibitor; Potency, µM, most hits filed as inhibitors; hit rate 89% among 840; also: potency is read from the fitted curve at half-maximal effect
VDR FP – confirmation of human VDR-coactivator binding inhibitors, fluorescein label. hit rate 48% among 840. AID 602200. VDR-coactivator binding, fluorescein fluorescence polarization. Potency, µM (titrated, usually from 57.1 µM), without a hit: at the highest dose activity change, negative = inhibition, actives largely listed as inhibitors. shares compounds with VDR inhibitor; also: potency is read from the fitted curve at half-maximal effect
VDR bla reporter – confirmation of human vitamin D receptor inhibitors in reporter cells; shares compounds with VDR inhibitor; VDR beta-lactamase reporter cells, FRET ratio; cells co-treated with VDR agonist LG190178; Potency, µM (highest dose often 46.1 µM), for the others: top-dose activity change, negative = inhibition, hits mostly inhibitors; hit rate 23% among 840; AID 602202; also: potency is read from the fitted curve at half-maximal effect; % is scaled to controls: 0 for no effect and ±100 for the full control effect
VDR cytotox – cytotoxic in counter-screen for VDR inhibitors | shares compounds with VDR inhibitor | cytotoxicity counter-screen, cell viability, qHTS | Potency, µM (series often up to 48.3 µM), inactives show at the highest dose activity change, negative = cytotoxicity, hits mostly cytotoxic | hit rate 18% among 840 | AID 602204;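 also: potency is read from the fitted curve at half-maximal effect; plate controls were DMSO for no effect and high-concentration cycloheximide for full effect; nearly all actives have a fitted effect of over 75% in size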
An asterisk follows results filed as active; [ ] = dose if it differs, or a comment. Calls follow the shape of the dose curve; as a rule, active = well fitted curve in the direction sought with a large enough effect; inconclusive = small, poorly fitted or top-dose-only effect, or another doubt; inactive = no such curve, though single readings can be large; an effect the other way counts as inactive or inconclusive.

`O=C(O)c1cc(/C=C/C(=O)c2cc(F)ccc2O)c2c(c1)COCO2` gave VDR inhibitor 25µM*, PLK1 PBD inh inconclusive, JMJD2A Tudor inconclusive, HP1b chromo inh -6%, BAZ2B inh 50µM*, VDR inh confirm 6.7*, VDR FP inconclusive, VDR bla reporter 27% and VDR cytotox inconclusive.
c1ccc(OCc2nn3c(Cn4nnc5ccccc54)nnc3s2)cc1 was read as VDR inhibitor inconclusive, PLK1 PBD inh 12µM*, G9a block 2.8µM*, JMJD2A Tudor inconclusive, HP1b chromo inh inconclusive, BAZ2B inh -8%, VDR inh confirm 22*, VDR FP 8.9µM*, VDR bla reporter 2% and VDR cytotox -14%.
Screening Cc1n[nH]c(C)c1CCCCOc1ccccc1[N+](=O)[O-] returned VDR inhibitor -21%, PLK1 PBD inh 2%, G9a block inconclusive, JMJD2A Tudor -11%, HP1b chromo inh 17% and BAZ2B inh inconclusive.
Screening Cc1ccnc(NC(=O)COc2ccc3c(c2)CCC3)c1 returned VDR inhibitor inconclusive, PLK1 PBD inh -5%, G9a block 2%[59 µM], JMJD2A Tudor 10%, HP1b chromo inh 53% and BAZ2B inh 2%.
`Cc1ccccc1Cn1c2ccccc2c2cnn(CC(=O)NCCCc3ccccc3)c(=O)c21` gave VDR inhibitor 16%, G9a block -2%[59 µM], JMJD2A Tudor -8%, HP1b chromo inh 43% and BAZ2B inh -1%.
Screening COC(=O)c1c(NC(C)=O)sc2c1CCCC2 returned VDR inhibitor -12%, PLK1 PBD inh -3%, G9a block -26%[59 µM], JMJD2A Tudor 3%, HP1b chromo inh 33% and BAZ2B inh -12%.
CCSc1nc2c(c(=O)[nH]c(=O)n2C)n1C/C=C(/C)Cl was read as VDR inhibitor -5%, PLK1 PBD inh -9%, G9a block inconclusive, JMJD2A Tudor -2%, HP1b chromo inh 15% and BAZ2B inh -5%.
For O=C(Nc1cccc(C(F)(F)F)c1)c1ccccc1NC(=O)C1CCCCC1 the results were VDR inhibitor -9%, PLK1 PBD inh -13%, G9a block 14%[59 µM], JMJD2A Tudor -7%, HP1b chromo inh 37% and BAZ2B inh 7%.
CC(C)(C)c1cc(C(=O)NNS(=O)(=O)c2ccccc2)n[nH]1 was read as VDR inhibitor -21%, PLK1 PBD inh 3%, G9a block -32%[59 µM], JMJD2A Tudor 5%, HP1b chromo inh 45% and BAZ2B inh -10%.
Screening COc1ccc([N+](=O)[O-])c(S(=O)(=O)c2ccccc2)n1 returned VDR inhibitor 32µM*, PLK1 PBD inh 9.5µM*, G9a block 11µM*, JMJD2A Tudor -26%, HP1b chromo inh 40%, BAZ2B inh -18%, VDR inh confirm 15*, VDR FP inconclusive, VDR bla reporter 18µM* and VDR cytotox 16µM*.
`CCOc1cc(/C=C\c2[nH]c(=O)[nH]c(=O)c2[N+](=O)[O-])ccc1OC(C)CC` (stereo not drawn) gave VDR inhibitor 11µM*, PLK1 PBD inh -20%, G9a block 20%[12.7 µM], JMJD2A Tudor -31%, HP1b chromo inh -9%, BAZ2B inh 2%, VDR inh confirm 8.4*, VDR FP 175%, VDR bla reporter inconclusive and VDR cytotox 19%.
`COc1ccc(NC(=O)c2nc(S(=O)(=O)Cc3ccc(C)cc3)ncc2Cl)cc1` gave VDR inhibitor inconclusive, G9a block inconclusive, JMJD2A Tudor -15%, HP1b chromo inh 34% and BAZ2B inh 2%.
Screening CC(=O)Nc1cccc(C(=O)/C=C/c2ccc(Br)cc2)c1 returned VDR inhibitor 25µM*, PLK1 PBD inh -27%, G9a block 11%[59 µM], JMJD2A Tudor -20%, HP1b chromo inh 4%, BAZ2B inh -2%, VDR inh confirm 7.1*, VDR FP 8.9µM*, VDR bla reporter inconclusive and VDR cytotox -19%.
`CCOc1ccc(CCNC(=O)Nc2cccc(OC)c2)cc1OCC` gave VDR inhibitor 13%, PLK1 PBD inh 2%, G9a block 11%, JMJD2A Tudor -2%, HP1b chromo inh 31% and BAZ2B inh -22%.
Cc1ccc(/C=C2/SC(=O)NC2=S)o1 was read as VDR inhibitor 35µM*, PLK1 PBD inh 19µM*, G9a block 18µM*, JMJD2A Tudor 40µM*, HP1b chromo inh inconclusive, BAZ2B inh 50µM*, VDR inh confirm 24*, VDR FP 22µM*, VDR bla reporter 27% and VDR cytotox -23%.
Screening Nc1ccc(-c2nc3ccc(-c4nc5ccc(N)cc5[nH]4)cc3[nH]2)cc1 returned VDR inhibitor 2%, G9a block 22µM* and USP1 UbRho inconclusive.
For C/C=C/c1ccc(OCCCNCC(C)O)c(OC)c1 (stereo not drawn) the results were VDR inhibitor 11%, PLK1 PBD inh -10%, G9a block 0%[12.7 µM], JMJD2A Tudor -26%, HP1b chromo inh 25% and BAZ2B inh -2%.
For Cc1ccc2cc(CCNC(=O)c3ccc(C)c([N+](=O)[O-])c3)c(=O)[nH]c2c1 the results were VDR inhibitor -7%, PLK1 PBD inh -7%, G9a block 8%[59 µM], JMJD2A Tudor -2%, HP1b chromo inh 27% and BAZ2B inh 9%.
`CCC1C/C(=C\c2cccnc2)C(=O)/C(=C/c2cccnc2)C1` (stereo not drawn) gave VDR inhibitor 22µM*, PLK1 PBD inh -17%, G9a block 14%[59 µM], JMJD2A Tudor -24%, HP1b chromo inh 8%, BAZ2B inh 4%, VDR inh confirm 5.3*, VDR FP 3.5µM*, VDR bla reporter 5.8µM* and VDR cytotox 21µM*.
Screening COc1ccc(C(=O)Oc2ccc(C(=S)N3CCOCC3)cc2)cc1 returned VDR inhibitor 71µM*, PLK1 PBD inh 11µM*, JMJD2A Tudor inconclusive, HP1b chromo inh inconclusive, BAZ2B inh -35%, VDR inh confirm 27*, VDR FP 25µM*, VDR bla reporter 5% and VDR cytotox -3%.

High-throughput results: PubChem, National Center for Advancing Translational Sciences (NCATS)
